Experimental data taken from PubChem BioAssay AID488969 (Vanderbilt High Throughput Screening Facility, 2010).
In all, about 110,000 compounds were measured (“z-score”: median about -0.1, highest 2% from about 2 on). The sample as a whole holds a higher share of the highest values than the screen did. Active and inactive are the calls of the source.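 The calls were made as follows: active = z-score in the third read window above 3 or below -3; inactive = the rest.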

Molecular target: Metabotropic glutamate receptor 8 (Rattus norvegicus) (UniProt P70579)
Sequence (P70579 whole entry, looked up): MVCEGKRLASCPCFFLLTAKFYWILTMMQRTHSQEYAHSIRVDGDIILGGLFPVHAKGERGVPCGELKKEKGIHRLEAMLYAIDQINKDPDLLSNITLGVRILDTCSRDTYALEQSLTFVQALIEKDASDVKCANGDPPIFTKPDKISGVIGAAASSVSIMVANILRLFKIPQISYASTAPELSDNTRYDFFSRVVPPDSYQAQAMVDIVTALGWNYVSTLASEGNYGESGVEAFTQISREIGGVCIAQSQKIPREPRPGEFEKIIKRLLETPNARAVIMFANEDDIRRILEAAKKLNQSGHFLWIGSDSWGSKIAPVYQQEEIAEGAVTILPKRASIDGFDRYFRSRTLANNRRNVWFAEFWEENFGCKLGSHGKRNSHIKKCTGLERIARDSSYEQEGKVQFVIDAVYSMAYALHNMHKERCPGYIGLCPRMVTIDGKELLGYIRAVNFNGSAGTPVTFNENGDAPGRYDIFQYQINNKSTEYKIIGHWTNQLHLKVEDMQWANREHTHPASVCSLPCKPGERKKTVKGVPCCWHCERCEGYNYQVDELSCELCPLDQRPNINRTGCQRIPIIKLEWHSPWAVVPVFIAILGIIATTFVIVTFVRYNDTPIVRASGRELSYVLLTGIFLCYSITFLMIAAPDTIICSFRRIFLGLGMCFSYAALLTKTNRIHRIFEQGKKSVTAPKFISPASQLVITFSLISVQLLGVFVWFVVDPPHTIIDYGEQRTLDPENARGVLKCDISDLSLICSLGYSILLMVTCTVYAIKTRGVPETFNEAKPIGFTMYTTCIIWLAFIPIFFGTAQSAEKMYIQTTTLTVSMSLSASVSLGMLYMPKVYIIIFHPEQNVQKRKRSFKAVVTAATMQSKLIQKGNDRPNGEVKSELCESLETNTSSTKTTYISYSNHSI
Assay: mGluR8 Gi/Go-coupled signaling modulation – cell-based, rat, thallium flux, HTS, primary screen (AID 488969)
Conditions: HEK293 rat mGluR8, GIRK (G protein-gated inwardly rectifying potassium channel) thallium flux, FluoZin2; at 10 µM; stronger effect = higher value; submaximal glutamate (EC20) added with thallium

Structure (SMILES)	z-score
CCOC(=O)Cc1csc(NC(=O)C2C3C=CC(C3)C2C(=O)O)n1 (configuration not stated)	-0.0933
CC(C)(C)C(=O)Nc1ccccc1C(=O)OCC(=O)c1ccc2c(c1)OCCO2	-0.731
Cc1ccc(C(C(=O)NCC2CCCO2)N(Cc2ccccc2F)C(=O)Cn2nnc(-c3cccs3)n2)cc1 (configuration not stated)	-0.157
Cc1ccc(Nc2cc(-n3cccn3)ncn2)c(C)c1	-0.35
Cc1[nH]n(-c2ccc(F)cc2)c(=O)c1/C=N/c1sc2c(c1C#N)CCCC2	13 (active)
CC(C1CC1)N(C(=O)NC1CCS(=O)(=O)C1)c1ccccc1 (configuration not stated)	-0.27
CN(C)c1ccnc(-n2cccc2/C=N/OCc2cccc(F)c2)c1C#N	-0.0405
Cc1ccc(S(=O)(=O)NCCCNS(C)(=O)=O)cc1	0.0948
Cc1cccc(-n2cc[nH]c2=S)c1	0.0616
CCCCN1CCc2[nH]c(=S)[nH]c(=O)c2C1	-0.178
COC(=O)c1c(NS(=O)(=O)c2ccc(C)cc2)sc2c1CCC(C)C2 (configuration not stated)	7.28 (active)
Cc1ccc(NC(=O)c2c(Cl)n(C)c3ccccc23)cc1	-0.377
CC1(C(=O)NC23CC4CC(CC(C4)C2)C3)CC1(Cl)Cl (configuration not stated)	-0.368
Cc1nc(NC(=O)c2ccccc2)sc1-c1csc(NCc2ccco2)n1	0.00275
Cc1ccccc1NC(=O)C(=O)NC(C)CCc1ccccc1 (configuration not stated)	7.37 (active)
O=C(CCCSc1nc2ccccc2[nH]1)NCc1ccc(Cl)cc1	-0.328
CC1CCN(c2ccc(NC(=S)NC(=O)c3ccco3)cc2)CC1	4.93 (active)
COc1cc(SC#N)ccc1N=Cc1c(C)[nH]n(-c2ccc(C)cc2)c1=O	0.469
O=C(CSCCO)Nc1cccc([N+](=O)[O-])c1	-1.53
Cc1[nH]n(-c2ccccc2)c(=O)c1/C=N/c1ccccn1	2.61
c1ccc(-c2ccccc2-c2nc(-c3ccncc3)no2)cc1	-0.475
CCOc1ccc(CNC(=O)C2CCCN(S(C)(=O)=O)C2)cc1OC (configuration not stated)	0.258
CC1CCN(c2cc(N3CCOCC3)c([N+](=O)[O-])cc2F)CC1	2.53
Cc1cccc(-n2c(O)c(C=Nc3c(C)n(C)n(-c4ccccc4)c3=O)c3ccccc3c2=O)n1	-0.137
Cc1ccc(NC(=O)CCn2cnc3cc(C)c(C)cc32)cc1	-0.642
CCOC(=O)CN1C(=O)C(C)(C)Oc2ccc(C(=O)Nc3ccccc3OC)cc21	2.42

Structure (SMILES)	z-score
N=C(CC1CC(=O)NC(=O)C1)C1=C(O)CCCC1=O	2.31
c1ccc(C2CCC(N3CCC(N4CCCCC4)CC3)CC2)cc1 (configuration not stated)	-0.423
COc1ccc(C(=O)NCCC2=CCCCC2)cc1OC	-0.214
O=C(Cn1c(C(F)(F)F)nc2ccccc21)OCC(=O)c1c[nH]c2ccccc12	-0.594
CC(C)(C)C(=O)/C=c1\[nH]c(=O)/c(=C\c2ccc(F)cc2)s1	5.06 (active)
CC(=O)CC1(O)C(=O)N(Cc2ccccc2)c2ccccc21 (configuration not stated)	0.034
C=CCc1cccc2cc(C(=O)N(C)C)c(=O)oc12	0.176
O=C(NCC(=O)N(Cc1cccs1)C(C(=O)NC1CCCCC1)c1ccco1)c1ccco1 (configuration not stated)	2.96
CCOC(=O)c1nc2cc3n(c(C)c-2c1C)C(C)C(C)=C3C (configuration not stated)	-0.0669
CCOC(=O)c1c(C(F)(F)F)nc2ncccn12	-0.534
CC1CC(C)CN(CC(=O)Nc2ccc3c(c2)OCCO3)C1 (configuration not stated)	-0.603
CC1CCN(C(=O)CSc2nnc(CNC(=O)c3ccco3)o2)CC1	2.28
COc1ccccc1/C=C1\NC(=S)N(CC2CCCO2)C1=O (configuration not stated)	0.246
c1ccc(CSc2nnnn2-c2ccccc2)cc1	-0.542
O=C(CSc1nc(O)cc(=O)[nH]1)N1CCCc2ccccc21	-0.65
CCN(CC)CCNC(=O)c1ccc(NC(=O)c2ccc(Cl)c(S(=O)(=O)Nc3ccccc3OC)c2)cc1	2.14
CCCS(=O)(=O)N1CCC(C(=O)NCc2ccco2)CC1	0.18
Cc1cccc(NC(=S)NC(=O)CCc2ccccc2)c1C	0.747
COc1cccc2sc(Nc3nnc(-c4cccs4)o3)nc12	17.4 (active)
c1ccc(CCNc2ncnc3c2cnn3-c2ccccc2)cc1	-1.25
CC(C)CC(=O)NS(=O)(=O)c1ccc(N)cc1	0.0965
CCCCN(CCCC)CC(O)CN(c1cc([N+](=O)[O-])ccc1OC)S(=O)(=O)c1ccccc1 (configuration not stated)	0.91
CN(C)S(=O)(=O)N1CCN(C(=O)N2CCCCCC2)CC1	-0.197
CCN(CC)S(=O)(=O)c1cc(NC(=O)COC(=O)c2sc3ccccc3c2Cl)ccc1C	-0.0136
COc1ccc(-c2nsc(SCC(=O)Nc3ccc4c(c3)OCO4)n2)cc1	-0.142
Cn1c(Cc2ccccc2)nnc1SCC(=O)NC1CCCCC1	0.0891

Structure (SMILES)	z-score
CCOc1ccc2nc(SCC(=O)c3ccccc3)sc2c1	0.303
N#CC(C#N)=C1C=C2C=C(N3CCCCC3)CCC2CC1 (configuration not stated)	10.9 (active)
CC(C)c1ccc(OCC(=O)Nc2ccc(OC(F)(F)F)cc2)cc1	-0.173
COc1ccc(C(C[N+](=O)[O-])c2c(C)[nH]c3ccccc23)cc1OC (configuration not stated)	-2.31
CC(C)(C)NC(=O)c1ccc2nccnc2c1	0.232
Cc1csc(NC(=O)C2CCCC2)n1	0.0786
Cc1cccc(NC(=S)NNC(=O)c2ccc(Br)o2)c1	1.14
Cc1ccc(C(=O)NCCSc2ccc(Cl)cc2)cc1S(=O)(=O)Nc1ccccc1	-0.43
COC(=O)c1cc(NC(=O)C2CC2)cc(C(=O)OC)c1	0.0071
COc1ccc2nc(SCC(=O)NC3CCCc4ccccc43)[nH]c2c1 (configuration not stated)	0.0427
CC(C)CCNC(=O)CO/N=C/c1ccccc1OC(F)F	-0.572
Cc1c([N+](=O)[O-])cc(C(=O)Oc2ccc(Br)cc2C(=S)N2CCCCC2)cc1[N+](=O)[O-]	3.58 (active)
O=c1[nH]cnc2scc(-c3ccc(-c4ccccc4)cc3)c12	0.454
CS(=O)(=O)N1CCN(c2ccccc2NC(=O)c2cccc3ccccc23)CC1	-0.227
CCOC(=O)N1CCN(C(=O)CCCn2c(=S)[nH]c3ccc(Br)cc3c2=O)CC1	1.24
CC(C)=CC(=O)Nc1nnc(-c2ccccc2)s1	-0.169
NC(=O)SCC(=O)Nc1cccc(Cl)c1	2.86
Clc1ccccc1CN1CCC(Cc2ccccc2)CC1	-0.0513
Fc1cc(F)c2nc(Nc3nc4cc5c(cc4s3)OCO5)sc2c1	1.9
c1ccc(-c2noc(CSc3nnnn3C3CCCCC3)n2)cc1	-0.0529
COc1cc(C)ccc1OCCCON1C(=O)CCC1=O	0.122
CC(C)CCNC(=S)Nc1ccc(F)cc1	0.97
CCOC(=O)/C=c1\s/c(=C\c2ccc(C)cc2)c(=O)n1CC(=O)NCc1ccco1	0.0354
CC(C)Cn1c(N)c(C(=O)CSc2nnnn2C)c(=O)n(C)c1=O	-0.302
Cc1c(-c2ccccc2)nc2ccccc2c1C(=O)OCC(=O)Nc1ncc(C(F)(F)F)cc1Cl	0.00577
CC(=O)Nc1ccc(S(=O)(=O)NNC(=O)c2ccc(C)cc2)cc1	-0.161

Structure (SMILES)	z-score
CCOC(=O)Cc1csc(NC(=S)NC(=O)c2ccccc2)n1	10.6 (active)
C=CCNC(=S)Nc1sc2c(c1C(=O)OCC)CCN(C(=O)OCC)C2	0.145
Cc1ccc(N=Nc2c(C)[nH]n(C(N)=S)c2=O)cc1C	-0.217
Cc1cccc(C(=O)NN2C(=O)C3C(c4ccccc4)C=CC(c4ccccc4)C3C2=O)c1 (configuration not stated)	0.291
CCOCCCn1c(=N)c(C(N)=S)cc2c(=O)n3cccc(C)c3nc21	2
O=C(CN1CCCCC1)Nc1cccc(Cl)c1Cl	-0.108
S=c1sc(SCCOc2ccccc2)nn1-c1ccccc1	-0.317
CCOC(=O)c1sc2nc(CSc3nc4ccccc4n3CC)[nH]c(=O)c2c1C	2.68
O=C(COc1ccccc1Cl)NC(=O)NC1CCCC1	0.502
Cc1ccc(S(=O)(=O)Cc2ccc(C(=O)NCc3ccc4c(c3)OCO4)o2)cc1	-0.326
Cc1cc(NC(=O)c2cccc(S(=O)(=O)N3CCCCCC3)c2)no1	0.223
CCc1ccc(S(=O)(=O)NCc2cn3c(C)csc3n2)s1	0.337
Cc1cc(C)cc(NS(=O)(=O)c2ccc3oc(=O)ccc3c2)c1	2.23
COc1ccc(Cl)cc1NC(=O)C1CC(=O)N(c2ccc(F)cc2)C1 (configuration not stated)	0.0135
O=C(CSc1cccc2cccnc12)OCC(=O)c1ccc(Br)cc1	-0.113
Fc1cccc(C2NN=C(c3ccccc3)S2)c1 (configuration not stated)	6.37 (active)
CCC(CCC(=O)Nc1ccc(S(N)(=O)=O)cc1)C(=O)O (configuration not stated)	0.735
COc1cc(S(=O)(=O)N(Cc2ccccn2)Cc2ccco2)ccc1-n1cnnn1	-0.493
CCNC(=S)NS(=O)(=O)c1ccccc1	-0.195
Cc1cc(C)nc(SCC(=O)c2c(N)n(C)c(=O)n(C)c2=O)n1	-0.282
CCCCn1c(SCC(=O)Nc2cc(C)on2)nnc1-c1ccco1	1.3
c1cc2c3c(cccc3c1)NC1(CCCCC1)N2	-0.436
CCOc1ccccc1CN(Cc1ccco1)S(=O)(=O)c1ccc(-n2cnnn2)c(OC)c1	0.115
CC(=O)N1CCC(=NNc2ccc(S(=O)(=O)N3CCOCC3)cc2[N+](=O)[O-])CC1	0.476
COc1ccccc1C(=O)Nc1ccc2c(c1)OCO2	0.246
O=C(c1ccc(Cl)c([N+](=O)[O-])c1)N1CCN(c2ccccn2)CC1	-0.0404

Structure (SMILES)	z-score
COCCn1c(CN(Cc2ccccc2)Cc2ccccc2)nc2c1c(=O)n(C)c(=O)n2C	3.37 (active)
Cc1c(NC(=O)CSc2nccn2C)c(=O)n(-c2ccccc2)n1C	-0.0895
O=C(NC(=S)Nc1ccc(Cl)cn1)C(c1ccccc1)c1ccccc1	0.284
O=C1CCCC2=C1C(c1ccncc1)c1c(nc(SCc3ccccc3)[nH]c1=O)N2 (configuration not stated)	-1.55
N#Cc1nc(COc2ccccc2)oc1N1CCN(c2cccc(Cl)c2)CC1	3.31 (active)
OC(CN=c1sc2ccccc2n1CC(O)COc1ccccc1)COc1ccccc1 (configuration not stated)	0.0732
CCc1ccc(-c2nn(-c3ccccc3)cc2C2SCC(=O)N2Cc2ccco2)cc1 (configuration not stated)	-0.102
CCN1C(=O)/C(=C\N(C)C)NC1=S	-0.121
COc1cc(C)c(S(=O)(=O)N2CCOCC2)cc1C(C)C	0.397
CC(C)CNC(=S)NNC(=O)c1ccc(OC(F)F)cc1	-0.0885
O=[N+]([O-])c1ccc(COc2cccc(CNc3ccc(Br)cc3)c2)cc1	0.133
COc1ccc(NS(=O)(=O)c2ccc(Br)s2)cc1OC	2.11
O=S(=O)(Nc1ncccn1)c1ccc(Nc2ncnc3ccccc23)cc1	0.439
O=c1cc(CN2CCN(CCO)CC2)c2cc3c(cc2o1)CCC3	0.804
CCOC(=S)NC(=O)c1sc2ccccc2c1Cl	11.1 (active)
CCCCOc1ccc(C(=O)OC2CC(C)N(C)CC2C)cc1 (configuration not stated)	3.48 (active)
Cc1ccc2ncccc2c1[N+](=O)[O-]	-0.242
O=C(Nc1ccncc1)c1cccc(F)c1	0.415
CC(=O)c1cc2c(cc1NC(=O)CCC1CCCC1)OCO2	0.181
Fc1ccc2nc(Nc3nc4cc5c(cc4s3)OCCO5)sc2c1	-0.101
CCOC(=O)C1CCN(C(=O)c2ccccc2Oc2ccccc2)CC1	-0.386
CCOC(=O)C1=NN(C(=O)c2ccccc2)C(O)(c2ccc(C)cc2)C1 (configuration not stated)	10.5 (active)
CC(C)NC(=S)NC(=O)c1ccc(Cl)cc1Cl	13.8 (active)
